Bioassay records from PubChem BioAssay.
This is a sample that favours compounds with a hit; in the whole collection about 11% have one here.
RGS12 GoLoco inh: qHTS Assay for Inhibitors of RGS12 GoLoco Motif Activity (Red Fluorophore). Potency, µM (doses to about 61.6 µM), usual class: inhibitors. 230,000 compounds, 0.44% hits. AID 880, 2007. Gai1:RGS12 GoLoco peptide FP, rhodamine, 10 min; active = well fitted inhibition curve with a large enough effect, not every such curve was filed as active; inactive = no such curve, though single readings can be large or run the other way; note: nearly all actives have a fitted effect of over 30% in size
Target sequence (P63096 whole entry, looked up): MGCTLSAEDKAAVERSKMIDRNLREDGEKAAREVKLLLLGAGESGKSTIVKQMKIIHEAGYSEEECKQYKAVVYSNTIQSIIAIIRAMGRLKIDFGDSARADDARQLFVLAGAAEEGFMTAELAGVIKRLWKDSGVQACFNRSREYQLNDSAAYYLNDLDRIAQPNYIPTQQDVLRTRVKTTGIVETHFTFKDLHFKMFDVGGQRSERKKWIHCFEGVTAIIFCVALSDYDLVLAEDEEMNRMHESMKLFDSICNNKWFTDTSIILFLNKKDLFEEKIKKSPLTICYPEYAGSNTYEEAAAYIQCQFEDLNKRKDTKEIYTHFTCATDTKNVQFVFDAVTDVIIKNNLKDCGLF
ALDH1A1 inh: qHTS Assay for Inhibitors of Aldehyde Dehydrogenase 1 (ALDH1A1); Aldehyde dehydrogenase 1A1 (Homo sapiens), P00352; Purified ALDH1A1, NADH fluorescence, propionaldehyde substrate; Potency, µM (titrated, usually from 75.3 µM), usual class: inhibitors; 220,000 compounds, 7.3% hits; AID 1030, 2008; active = well fitted inhibition curve with a large enough effect, not every such curve was filed as active; inconclusive = small, poorly fitted or top-dose-only effect, or another doubt; inactive = no such curve, though single readings can be large or run the other way
PNC inhibitor: High Content Assay for Compounds that inhibit the Assembly of the Perinucleolar Compartment; PC3M PTB-GFP, PNC prevalence imaging, 16 h; stronger effect = lower value; activity change (PNC), negative = inhibition, % at 10 µM; 140,000 compounds, 3.1% hits; AID 2417, 2010;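 active = readout at or below -70, meaning at least 70% loss of cells showing the perinucleolar compartment, a nuclear body marking cancer cells; inconclusive = readout between -30 and a set limit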
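Read-out is percentage of cells bearing a perinucleolar compartment, from automated 20x imaging of fixed, Hoechst-stained PC3M PTB-GFP cells. Cells were seeded 4 h, then exposed 16 h to compound (23 nl of library stock) in duplicate plates.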
HTT cytoprotect: qHTS Multiplex Assay to Identify Dual Action Probes in a Cell Model of Huntington: Cytoprotection (ATP). PC12 HTT-Q103 induced, cytoprotection, ATP luminescence, 40 h. Potency, µM (series often up to 56.4 µM), actives largely listed as activators. 230,000 compounds, 0.14% hits; note: nearly all actives have a fitted effect of over 45% in size
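Compounds were screened for protection of PC12 cells against cell death after tebufenozide induction (100 nM final) of mutant Huntingtin exon 1 (Q103) fused to GFP.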
HPGD inh: qHTS Assay for Inhibitors of HPGD (15-Hydroxyprostaglandin Dehydrogenase); Potency, µM, hits mostly inhibitors; 150,000 compounds, 4.3% hits; purified HPGD, NADH fluorescence kinetic, PGE2 substrate; 15-hydroxyprostaglandin dehydrogenase [NAD(+)] (Homo sapiens), P15428; active = well fitted inhibition curve with a large enough effect, not every such curve was filed as active; inconclusive = small, poorly fitted or top-dose-only effect, or another doubt; inactive = no such curve, though single readings can be large or run the other way
Target sequence (P15428 whole entry, looked up): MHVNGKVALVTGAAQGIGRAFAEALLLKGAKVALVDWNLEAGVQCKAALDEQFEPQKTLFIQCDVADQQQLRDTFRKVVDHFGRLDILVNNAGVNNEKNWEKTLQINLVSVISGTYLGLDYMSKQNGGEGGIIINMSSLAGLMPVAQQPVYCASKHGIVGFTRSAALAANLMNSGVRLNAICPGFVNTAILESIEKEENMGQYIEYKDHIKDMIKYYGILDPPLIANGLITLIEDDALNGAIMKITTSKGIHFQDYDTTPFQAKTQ
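NADH formation kinetics: reaction with 30 uM PGE2 and 1 mM NAD+ (final), 20 nM enzyme, Tris-HCl pH 8 with Tween 20, after 15 min compound preincubation at room temperature. Fluorescence change, last versus first of five reads.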
HTT aggregate: qHTS Multiplex Assay to Identify Dual Action Probes in a Cell Model of Huntington: Aggregate Formation (GFP); PC12 HttQ103-GFP aggregates, Acumen cytometry, 40 h; Potency, µM (doses to about 46.1 µM), actives largely listed as inhibitors; 220,000 compounds, 1.1% hits; AID 1688, 2009; note: nearly all actives have a fitted effect of over 60% in size
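Inducible Q103 Huntingtin exon 1–GFP PC12 line, 1500 cells/well in phenol red free DMEM with 5% equine and 5% calf serum. Tebufenozide 100 nM induced expression; compounds titrated; aggregates quantified by cytometry.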
Of the large screens only hits and unclear results are named; the others gave an inactive call; ! = not confirmed by another sample. Unless noted, calls come from the whole dose curve; as a rule, active = well fitted curve in the direction sought with a large enough effect; inconclusive = small, poorly fitted or top-dose-only effect, or another doubt; inactive = no such curve, though single readings can be large; an effect the other way counts as inactive or inconclusive.

COc1ccc2cnnc(SCC(=O)Nc3ccccc3)c2c1OC	ALDH1A1 inh inconclusive, HPGD inh 25µM
CC(C)(C(=O)c1cccnc1)c1cccnc1	none (no result: PNC inhibitor)
NS(=O)(=O)c1ccc(CCNC(=O)CN2CCCCCC2)cc1	HTT aggregate inconclusive (no result: PNC inhibitor, HPGD inh)
CCc1nnc(NC(=O)CSc2nnnn2-c2cccc(C(=O)OC)c2)s1	ALDH1A1 inh inconclusive, HPGD inh 14µM
Nc1c(C(=O)Nc2ccc(S(=O)(=O)N3CCCC3)cc2)sc2nc3cc4c(cc3cc12)CCC4	HTT aggregate 14.1µM
COc1ccc(-c2cc(-c3nnc(COC(=O)c4ccncc4)o3)c3ccccc3n2)cc1OC	none (no result: PNC inhibitor, HPGD inh)
O=C(NN=C(Cc1ccccc1)Cc1ccccc1)c1ccccc1F	ALDH1A1 inh inconclusive (no result: PNC inhibitor, HPGD inh)
COc1ccc(S(=O)(=O)NCCSC(C)(C)C)cc1Cl	ALDH1A1 inh inconclusive
Cc1csc(SCC(=O)Nc2sccc2C(N)=O)n1	none (no result: PNC inhibitor, HPGD inh)
CCCn1c(=O)c(C(=O)NNS(=O)(=O)c2ccc(Cl)cc2)c(O)c2ccccc21	ALDH1A1 inh 32µM, HTT aggregate 14µM
O=C(c1cncc(Br)c1)N1CCc2ccccc2C1	PNC inhibitor inconclusive, HPGD inh 10µM, HTT aggregate 10µM
Cc1noc(/C=C/N(C)C)c1S(=O)(=O)N1CCCC(C(=O)NC(C)c2ccccc2)C1 (configuration not stated)	ALDH1A1 inh 7.5µM, HPGD inh 32µM
O=C(CSc1ccc2ccccc2n1)c1ccc2c(c1)OCO2	ALDH1A1 inh inconclusive, PNC inhibitor inconclusive, HPGD inh 8.91µM
Cc1nn(-c2ccccc2Cl)c(Cl)c1/C=N/Nc1nc2ccccc2s1	PNC inhibitor -82.6, HPGD inh inconclusive
Cc1nc(N)sc1C(=O)NN	ALDH1A1 inh 25µM (no result: PNC inhibitor, HPGD inh)
CCOc1ccc(NC(=O)CN2CCN(CC(=O)Nc3ccc4c(c3)OCCO4)CC2)cc1	ALDH1A1 inh 8.91µM, PNC inhibitor inconclusive
O=S(=O)(NCCNC/C=C/c1ccc(Br)cc1)c1cccc2cnccc12	ALDH1A1 inh 22µM! (no result: PNC inhibitor, HTT aggregate)
Cc1ccc(C(=O)n2c(=S)nc3ccccn32)cc1	ALDH1A1 inh 22.4µM, HPGD inh 31.6µM
CC1CN(c2oc(COc3ccc(Cl)cc3Cl)nc2C#N)CC(C)O1 (configuration not stated)	PNC inhibitor -100.0, HPGD inh inconclusive
CC1(OC(=O)C2CCCC2)C(=O)C=C2C=C(c3ccsc3)N(Cc3ccco3)C=C2C1=O (configuration not stated)	ALDH1A1 inh 3.5µM (no result: PNC inhibitor)
COc1cccc(CS(=O)(=O)c2nnnn2-c2ccccc2)c1	ALDH1A1 inh 1µM, HTT cytoprotect inconclusive (no result: PNC inhibitor, HTT aggregate)
CNC(=O)NC(=O)COC(=O)c1ccc(-n2c(C)ccc2C)cc1	PNC inhibitor -115.2, HTT aggregate inconclusive (no result: RGS12 GoLoco inh, HPGD inh)
CSc1nsc(SCC(=O)Nc2nc3ccc(C)cc3s2)n1	ALDH1A1 inh 40µM
CCOC(=O)NC[C@H](Cc1ccc(OCCc2nc(-c3ccccc3)oc2C)cc1)N/C(C)=C\C(=O)c1ccc(C(F)(F)F)cc1	ALDH1A1 inh inconclusive, HPGD inh inconclusive (no result: PNC inhibitor, HTT aggregate)
CN1CCN(c2ncc3nc(-c4cccc(C#N)c4)c(=O)n(CCc4ccccc4)c3n2)CC1	ALDH1A1 inh inconclusive (no result: PNC inhibitor, HPGD inh, HTT aggregate)
COc1ccc(P(=O)(COc2ccc([N+](=O)[O-])cc2)c2ccc(OC)cc2)cc1	ALDH1A1 inh 7.08µM (no result: HTT cytoprotect)
COC(=O)C1=C(C(=O)OC)[C@@H]2N(C)c3ccc(OC)cc3[C@@]23C[C@@H](C(=O)OC)N(S(=O)(=O)c2cccs2)C3=N1	none (no result: PNC inhibitor, HTT aggregate)
CCCn1cnc2c(SCC(=O)O)nc(N)nc21	none (no result: PNC inhibitor, HTT aggregate)
CC(C)(C)OC(=O)NCCc1nnc(SCc2ccc(Cl)cc2Cl)o1	ALDH1A1 inh inconclusive, PNC inhibitor inconclusive, HPGD inh inconclusive, HTT aggregate inconclusive
Cn1cc(CN2CCC(C(=O)N3CCCCC3)CC2)c(-c2ccccc2F)n1	none (no result: PNC inhibitor, HPGD inh)
COc1cccc(CS(=O)(=O)c2nnnn2C2CCCCC2)c1	none (no result: PNC inhibitor, HTT aggregate)
CCCC(=O)Nc1ccc(C(=O)NNC(=S)NC(=O)c2ccc(Br)o2)cc1	ALDH1A1 inh inconclusive (no result: PNC inhibitor, HTT cytoprotect, HPGD inh)
CCOC(=O)c1ccc(N2C(=O)CC(SCC(=O)Nc3ccc(S(N)(=O)=O)cc3)C2=O)cc1 (configuration not stated)	ALDH1A1 inh 1.6µM (no result: PNC inhibitor, HPGD inh)
COc1ccccc1NC(=S)NC(=O)c1ccc(-c2ccc(Cl)cc2)o1	none
COc1cc(OC)cc(C(=O)Nn2cc(C(=O)Nc3ccc(F)cc3F)c3ccccc3c2=O)c1	ALDH1A1 inh inconclusive (no result: HTT cytoprotect)
O=S(=O)(c1cccs1)N1CN(C2CCCCC2)c2nc3ccccc3nc21	none (no result: ALDH1A1 inh, PNC inhibitor, HPGD inh)
O=C(Oc1cccc2c(OC(=O)N3CCCC3)cccc12)N1CCCC1	ALDH1A1 inh inconclusive, PNC inhibitor -100.0
CN1/C(=C/C(=O)C2CCC2)Sc2ccccc21	ALDH1A1 inh 3.5µM, PNC inhibitor inconclusive
S=C1NC(C23CC4CC(CC(C4)C2)C3)=CC(c2ccc3c(c2)OCO3)N1 (configuration not stated)	ALDH1A1 inh 2.5µM (no result: PNC inhibitor, HPGD inh)
Cc1ccnc(NC(=O)C2CCC(CNc3c(N4CCCC4)c(=O)c3=O)CC2)c1 (configuration not stated)	none
CCOC(=O)c1c(C)n(-c2ccc(C)cc2)c2c(C(C(C)=O)C(=O)O)c(Br)c(O)c(O)c12 (configuration not stated)	ALDH1A1 inh inconclusive, PNC inhibitor inconclusive, HTT cytoprotect inconclusive, HPGD inh 18µM, HTT aggregate 13µM
Cc1ccc(Nc2c(-c3ccccn3)nc3cccc(C)n23)cc1	HTT aggregate 7.9µM (no result: PNC inhibitor, HPGD inh)
CCC(CC)NC(=O)CON=C1c2ccccc2-c2ccccc21	PNC inhibitor -81, HPGD inh 7.9µM
CC(=O)N1CCN(C(=S)c2ccc(Cl)cc2)CC1	ALDH1A1 inh 18µM, HPGD inh 25µM
COCCNC(=S)NCc1ccc2[nH]c3c(c2c1)CCCC3	ALDH1A1 inh inconclusive (no result: PNC inhibitor, HPGD inh)
Cc1occc1C(=O)NC(C)c1ccc2c(c1)OCO2 (configuration not stated)	PNC inhibitor inconclusive
